# Results taken from PubChem BioAssay.
# Calls of active or inactive are those of the source.
# Key:
# [1] = compound effects on differentiated 3T3-L1 adipocyte viability – cell-based, 3T3-L1 adipocytes, calcein-AM fluorescence, 48 h, basal, profiling panel (AID 1163); settings: 3T3-L1 adipocytes viability, higher = more signal
# [2] = compound effects on hepatocellular carcinoma cell viability – HepG2, calcein-AM fluorescence, 48 h, basal, profiling panel (AID 1164); settings: higher = more signal
# [3] = compound effects on multiple myeloma cell viability – MM1S, calcein-AM fluorescence, 48 h, basal, profiling panel (AID 1165); settings: higher = more signal;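 further: viability of MM1S multiple myeloma cells under basal unstimulated conditions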
# [4] = calcein-AM signal in unstimulated myeloma cells – cell-based, calcein-AM fluorescence, 48 h, PK04 Diversity Set, profiling panel (AID 1166); settings: RPMI8226 myeloma viability, higher = more signal;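 further: cells grown under basal conditions without added stimulus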
# [5] = JC-1 mitochondrial signal, unstimulated HepG2 cells – cell-based, JC-1 fluorescence, 24 h, 100 nL compound, profiling panel (AID 1167); settings: HepG2 mitochondrial potential, higher = more signal
# [6] = JC-1 mitochondrial signal, unstimulated adipocytes – cell-based, JC-1 fluorescence, 3T3-L1 adipocytes, 24 h, 100 nL compound, profiling panel (AID 1168); settings: JC-1 mitochondrial fluorescence, higher = more signal, called active from +8 up or from −8 down
# [7] = JC-1 mitochondrial signal, unstimulated myeloma cells – cell-based, JC-1 fluorescence, RPMI8226, 24 h, 100 nL compound, profiling panel (AID 1169); settings: JC-1 mitochondrial potential fluorescence, higher = more signal
# [8] = JC-1 mitochondrial signal, unstimulated MM1S myeloma – cell-based, JC-1 fluorescence, 24 h, 100 nL compound, profiling panel (AID 1170); settings: MM1S mitochondrial potential, higher = more signal
# [9] = resazurin metabolic signal in A549 cells – cell-based, resazurin fluorescence, 24 h, PK04 Diversity Set, profiling panel (AID 1171); settings: A549 viability, higher = more signal, called active from +8 up or from −8 down
# [10] = resazurin metabolic signal in HepG2 cells – cell-based, resazurin fluorescence, 24 h, PK04 Diversity Set, profiling panel (AID 1172); settings: HepG2 viability, higher = more signal
# [11] = budding yeast growth changes without added modifier – OD600, strain BY4716, 24 h, basal condition, primary screen (AID 1173); settings: S. cerevisiae BY4716 growth, OD600, 24 h; higher = more signal, called active from +8 up or from −8 down
# [12] = viability profiling in MM1S myeloma cells – cell-based, resazurin fluorescence, basal, 24 h, PK04 Diversity Set, profiling panel (AID 1174); settings: higher = more signal, called active from +8 up or from −8 down
# [13] = molecular target: Dihydroorotate dehydrogenase (quinone), mitochondrial (Plasmodium falciparum (isolate 3D7)) (UniProt Q08210); test: inhibition of P. falciparum DHODH – biochemical, C-terminal His tag, absorbance 600 nm, primary screen (AID 1175); settings: PfDHODH enzyme, DCIP absorbance 600 nm; higher = more signal, called active from +8 up or from −8 down;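 further: recombinant parasite enzyme with a five histidine tag at its C terminus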
# [14] = growth modulation of vineyard yeast isolate – strain RM11-1a, OD600, basal, 24 h, primary screen (AID 1177);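 further: cultures grown under basal conditions with no added stressor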; settings: S. cerevisiae RM11-1a growth, OD600, 24 h; higher = more signal, called active from +8 up or from −8 down
# [15] = growth of efflux-deficient E. coli DRC39 – strain DRC39, OD650, 24 h, E. coli filamentation inducers, primary screen (AID 1178);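 further: growth measured as culture turbidity by optical density at 650 nm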; settings: E. coli DRC39 acrAB, higher = more signal, called active from +8 up or from −8 down
# [16] = growth of efflux-deficient E. coli DRC39 – strain DRC39, OD650, 48 h, E. coli filamentation inducers, primary screen (AID 1179);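 further: screen aims at cell division blockers that make cells filament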; settings: E. coli DRC39 delta-acrAB growth, higher = more signal, called active from +8 up or from −8 down
# [17] = viability profiling in RPMI8226 myeloma cells – cell-based, resazurin fluorescence, basal, 24 h, PK04 Diversity Set, profiling panel (AID 1180); settings: higher = more signal;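 further: RPMI8826 multiple myeloma cell line at 5000 cells per well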
# [18] = molecular target: E3 ubiquitin-protein ligase XIAP (Homo sapiens) (UniProt P98170); test: small molecules binding XIAP protein – biophysical, small-molecule microarray, fluorescence 635 nm, primary screen (AID 1181); settings: higher = more signal;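 further: score merges 667 nm emission and signal to noise over triplicate slides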
# [19] = tested on: XIP peptide (Xip251-270) binding; test: XIP fragment 251-270 binding compounds – biochemical, small-molecule microarray, fluorescence 635/667 nm, 0.1 µg/mL protein, primary screen (AID 1182); settings: fluorescent protein binding, 635 nm, higher = more signal, called active from +8 up or from −8 down
# XIP peptide (Xip251-270) = test: compounds binding XIP fragment 251-270 – biochemical, small-molecule microarray, fluorescence 635/667 nm, 0.5 µg/mL protein, primary screen (AID 1183); settings: fluorescence 635 nm, higher = more signal
# E3 ubiquitin-protein ligase XIAP (Homo sapiens), sequence (P98170 whole entry, looked up, the tested form may be a part): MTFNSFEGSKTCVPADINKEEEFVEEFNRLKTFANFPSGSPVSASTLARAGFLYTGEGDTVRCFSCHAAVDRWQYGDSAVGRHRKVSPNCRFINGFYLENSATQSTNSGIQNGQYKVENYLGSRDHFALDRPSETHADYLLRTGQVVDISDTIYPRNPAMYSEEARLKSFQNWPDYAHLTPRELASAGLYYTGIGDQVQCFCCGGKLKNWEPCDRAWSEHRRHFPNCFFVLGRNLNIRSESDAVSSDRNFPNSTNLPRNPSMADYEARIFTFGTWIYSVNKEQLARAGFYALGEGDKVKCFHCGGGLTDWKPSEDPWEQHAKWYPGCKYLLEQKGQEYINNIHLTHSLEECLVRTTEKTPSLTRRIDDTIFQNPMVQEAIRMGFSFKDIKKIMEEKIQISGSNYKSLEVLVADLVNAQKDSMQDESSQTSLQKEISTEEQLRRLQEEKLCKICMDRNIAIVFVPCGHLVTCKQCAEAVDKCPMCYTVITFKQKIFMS
# Dihydroorotate dehydrogenase (quinone), mitochondrial (Plasmodium falciparum (isolate 3D7)), sequence (Q08210 whole entry, looked up): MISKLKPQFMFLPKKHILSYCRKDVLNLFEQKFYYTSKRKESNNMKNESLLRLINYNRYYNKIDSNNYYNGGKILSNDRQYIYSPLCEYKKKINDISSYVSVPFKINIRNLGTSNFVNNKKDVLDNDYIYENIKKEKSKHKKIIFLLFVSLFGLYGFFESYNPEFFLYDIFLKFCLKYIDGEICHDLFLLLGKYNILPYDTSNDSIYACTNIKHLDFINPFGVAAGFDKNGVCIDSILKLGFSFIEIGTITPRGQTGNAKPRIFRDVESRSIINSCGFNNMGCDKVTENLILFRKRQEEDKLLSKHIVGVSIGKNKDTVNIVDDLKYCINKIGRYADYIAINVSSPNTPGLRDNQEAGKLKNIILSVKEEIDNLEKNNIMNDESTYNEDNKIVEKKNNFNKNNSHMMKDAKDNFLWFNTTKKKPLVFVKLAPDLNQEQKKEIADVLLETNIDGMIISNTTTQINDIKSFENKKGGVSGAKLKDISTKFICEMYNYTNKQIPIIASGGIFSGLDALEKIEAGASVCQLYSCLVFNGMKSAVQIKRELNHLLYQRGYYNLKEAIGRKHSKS
SMILES,z-score [1],z-score [2],z-score [3],z-score [4],z-score [5],z-score [6],z-score [7],z-score [8],z-score [9],z-score [10],z-score [11],z-score [12],composite z-score [13],z-score [14],z-score [15],z-score [16],z-score [17],composite z-score [18],composite z-score [19],composite z-score (XIP peptide (Xip251-270))
CC(C)CNC(=O)[C@@H]1c2ccccc2C(=O)N(Cc2ccc(OC(F)(F)F)cc2)[C@H]1c1ccc(CO)cc1,0.18,0.442,-0.201,0.351,2.64,1.08 (inactive),0.417,-0.881,1.31 (inactive),0.867,-1.78 (inactive),1.33 (inactive),-0.876 (inactive),-2.73 (inactive),1.38 (inactive),1.5 (inactive),1.13,0.205,0.0114 (inactive),0.762
NCCCCCNC(=O)[C@H]1C[C@H]2C(=O)NCC(=O)N2[C@H]1c1ccc(O)cc1,1.46,-0.252,-0.249,0.502,0.848,-0.36 (inactive),-0.806,0.231,0.518 (inactive),-1.2,0.375 (inactive),0.352 (inactive),-0.0658 (inactive),0.774 (inactive),0.172 (inactive),0.214 (inactive),1.18,-0.0918,1.28 (inactive),0.57
CC(C)(C)OC(=O)CC[C@]1(C(=O)NCc2ccccc2)N=C(c2ccc(OCCCO)cc2)O[C@H]1c1ccccc1N=[N+]=[N-],2.99,-0.957,-0.369,-1.52,2.24,2.6 (inactive),-0.578,-0.669,-0.413 (inactive),0.384,0 (inactive),-0.439 (inactive),1.18 (inactive),0.892 (inactive),3.14 (inactive),1.08 (inactive),-0.2,-0.0095,0.735 (inactive),0.725
C=C(COC)C(=O)CC[C@H](OC(=O)c1ccccc1-c1ccccc1C(=O)O)c1ccccc1OCCO,0.819,-0.927,-1.41,0.0361,0.618,0.819 (inactive),-0.437,0.24,0.283 (inactive),0.365,-1.26 (inactive),0.732 (inactive),-1.46 (inactive),-0.524 (inactive),1.54 (inactive),0.515 (inactive),0.439,-0.111,1.43 (inactive),0.356
[N-]=[N+]=Nc1ccccc1[C@H]1OC(c2ccc(OCCCO)cc2)=N[C@@]1(Cc1ccccc1)C(N)=O,1.26,0.13,-3.09,-3.37,0.912,3.11 (inactive),-1.05,-1.45,-1.6 (inactive),0.0234,-1.69 (inactive),-1.29 (inactive),-0.227 (inactive),0.401 (inactive),2.24 (inactive),1.45 (inactive),-1.96,-0.0351,1.05 (inactive),0.657
O=C(NCc1ccccc1)[C@@H]1c2ccccc2C(=O)N(Cc2ccccc2Cl)[C@H]1c1ccc(CO)cc1,1.23,-0.005,0.138,-0.256,1.99,-0.0174 (inactive),-0.939,-0.0877,1.39 (inactive),0.714,-1.18 (inactive),0.687 (inactive),-1.17 (inactive),-1.44 (inactive),0.392 (inactive),0.123 (inactive),1.63,0.0115,0.188 (inactive),0.819
CO[C@H]1O[C@H](CO)[C@@H](OC(=O)Nc2ccccc2)[C@H](OC(=O)Nc2ccc3c(c2)OCO3)[C@H]1OC(=O)Nc1ccc2c(c1)OCO2,1.27,-1.27,-1.03,-1.98,-0.136,3.03 (inactive),-0.629,0.398,-1.33 (inactive),-0.697,-0.613 (inactive),-0.652 (inactive),-0.48 (inactive),1.69 (inactive),2.13 (inactive),0.828 (inactive),-0.638,0.137,1.04 (inactive),0.846
COc1ccc([Si](C)(C)[C@@H]2[C@@H](CCn3cc([C@H](O)c4ccccc4)nn3)O[C@]3(C(=O)N(C)c4c(Br)cc(C)cc43)[C@H]2C)cc1,1.49,-4.5,-2.72,-4.42,-1.11,2.39 (inactive),-1.06,-1.2,-2.49 (inactive),-3.66,-1.39 (inactive),-8.35 (active),-0.973 (inactive),-2.42 (inactive),2.5 (inactive),2.83 (inactive),-6.23,0.382,0.512 (inactive),0.202
CO[C@H]1O[C@H](CO)[C@@H](OC(=O)Nc2ccccc2)[C@H](OC(=O)Nc2ccccc2-c2ccccc2)[C@H]1OC(=O)Nc1ccccc1-c1ccccc1,1.59,-4.94,-3.51,-4.34,-1.05,3.65 (inactive),-1.17,-1.64,-6.11 (inactive),-4.93,-2.12 (inactive),-6.52 (inactive),-0.551 (inactive),0.145 (inactive),0.218 (inactive),-0.414 (inactive),-5.34,0.113,1.32 (inactive),0.896
